# High-throughput results: PubChem, National Center for Advancing Translational Sciences (NCATS)
# In the library only some 19% were active in any assay of this set; here they are far more common.
# HepG2 viability = qHTS for Inhibitors of TGF-b: Cytotox Counterscreen; HepG2 CAGA-GFP viability, ATP luminescence, 18 h; actives 0.76% (n = 410,000); Potency, µM (series often up to 46.1 µM), for inactives: at the top dose activity change, negative = cytotoxicity, actives largely listed as cytotoxic; further: potency means the concentration at half of the fitted maximal effect
#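 CellTiter-Glo luminescence gave cytotoxicity after 18 hours at 37 degrees C. The cells were HepG2 CAGA-GFP in 1% FBS DMEM, stimulated with 500 pg/mL TGF-beta after compound addition. %Activity was normalised to no-cell wells (complete cell-killing) and DMSO (no toxicity), and curves were fitted and classified.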
# TGFb SMAD3 inh = qHTS for Inhibitors of TGF-b | HepG2 CAGA-GFP TGF-b/SMAD3 reporter, GFP fluorescence, 18 h; TGF-beta stimulated, 500 pg/mL final | Potency, µM (titrated, usually from 46.1 µM), for the others: top-dose activity, negative = inhibition, usual class: inhibitors | actives 1.2% (n = 410,000) | AID 588855, 2011; further: potency means the concentration at half of the fitted maximal effect; on the % scale 0 is the no-effect control and ±100 the full control effect; nearly all actives have a fitted effect of over 65% in size
#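 Inhibition of TGF-beta-driven CAGA-GFP reporter expression in HEPG2 cells is measured by cellular GFP fluorescence after 18 h stimulation with 500 pg/mL recombinant TGF-beta in 1% FBS medium at 37 degrees C.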
# TDP1 block = qHTS Assay for Inhibitors of Tyrosyl-DNA Phosphodiesterase (TDP1); Tyrosyl-DNA phosphodiesterase 1 (Homo sapiens), Q9NUW8; recombinant TDP1, AlphaScreen DNA substrate cleavage; Potency, µM (doses to about 130 µM), for inactives: at the highest dose activity change, negative = inhibition, actives largely listed as inhibitors; actives 0.28% (n = 350,000); AID 485290, 2010; further: potency means the concentration at half of the fitted maximal effect; on the % scale 0 is the no-effect control and ±100 the full control effect; nearly all actives have a fitted effect of over 40% in size
# Target sequence (Q9NUW8 whole entry, looked up): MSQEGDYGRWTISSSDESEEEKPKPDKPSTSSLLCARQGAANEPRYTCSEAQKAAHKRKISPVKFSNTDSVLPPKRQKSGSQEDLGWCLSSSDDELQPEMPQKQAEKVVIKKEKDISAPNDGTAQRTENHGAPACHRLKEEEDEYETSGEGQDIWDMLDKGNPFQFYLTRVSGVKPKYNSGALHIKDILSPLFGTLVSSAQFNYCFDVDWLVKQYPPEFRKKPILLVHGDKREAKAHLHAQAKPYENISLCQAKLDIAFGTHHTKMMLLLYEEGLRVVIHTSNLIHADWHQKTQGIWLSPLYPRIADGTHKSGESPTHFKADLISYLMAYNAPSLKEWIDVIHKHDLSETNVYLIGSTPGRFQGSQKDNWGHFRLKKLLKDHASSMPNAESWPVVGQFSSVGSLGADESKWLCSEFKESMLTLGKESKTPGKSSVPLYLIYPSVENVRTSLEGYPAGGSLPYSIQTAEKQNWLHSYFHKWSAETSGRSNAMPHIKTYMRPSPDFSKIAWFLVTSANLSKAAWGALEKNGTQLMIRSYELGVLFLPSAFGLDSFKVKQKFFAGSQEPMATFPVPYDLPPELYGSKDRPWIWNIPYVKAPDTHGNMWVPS
#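 Enzyme-compound mixtures sat 15 min at room temperature, followed by a 5 min reaction with 15 nM final substrate and 10 min with AlphaScreen beads. Recombinant human Tdp1 was used at 1 nM final.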
# DT40 TDP1 CPT = qHTS for Inhibitors of human tyrosyl-DNA phosphodiesterase 1 (TDP1): qHTS in cells in presence of CPT; actives 12% (n = 420,000); chicken DT40 Tdp1-/-;hTDP1 cells + 20 nM CPT, ATP luminescence, 48 h; Potency, µM (titrated, usually from 46.2 µM), for the others: at the top dose activity change, negative = growth inhibition, usual class: inhibitors; AID 686979, 2013; further: potency means the concentration at half of the fitted maximal effect; on the % scale 0 is the no-effect control and ±100 the full control effect; nearly all actives have a fitted effect of over 55% in size
#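 Chicken DT40 Tdp1-/- cells complemented with human TDP1, 400 cells/well, exposed to compounds plus 20 nM camptothecin for at least 48 h at 37 C; viability read as ATP content by CellTiter-Glo luminescence.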
# IL-1B inflam inh = qHTS for Inhibitors of Inflammasome Signaling: IL-1-beta AlphaLISA Primary Screen | THP-1 LPS/ATP IL-1B secretion, AlphaLISA, 16 h; active compounds read low | activity change, % at 57.5 µM | actives 4.7% (n = 360,000) | AID 743279, 2014; in the data active means activity change below about -50%; inconclusive means mostly about -30% to -49%; further: on the % scale 0 is the no-effect control and ±100 the full control effect
#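 Secreted IL-1B measured by AlphaLISA bead assay after 16 h compound exposure of THP-1 cells; compounds (final up to 57.5 uM) added 1 h before LPS (250 ng/mL) and ATP (1.25 mM) stimulation; lower signal means less secretion.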
# DT40 TDP1 no CPT = qHTS for Inhibitors of human tyrosyl-DNA phosphodiesterase 1 (TDP1): qHTS in cells in absence of CPT; DT40 Tdp1-/- hTDP1 cells, no CPT, ATP luminescence, 48 h; Potency, µM (top dose mostly 46.2 µM), without a hit: top-dose activity change, negative = growth inhibition, actives largely listed as inhibitors; actives 15% (n = 420,000); AID 686978, 2013; further: potency means the concentration at half of the fitted maximal effect; on the % scale 0 is the no-effect control and ±100 the full control effect; nearly all actives have a fitted effect of over 55% in size
#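 Growth kinetics read by CellTiter-Glo luminescence after ≥48 hr at 37 °C. Cells: DT40 Tdp1-/- stably carrying human TDP1, 400 per well, compound exposure in the absence of CPT (DMSO vehicle).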
# Starred values were filed as active, the others as inactive; ? = inconclusive; · = no result shown; [ ] = dose if it differs, or a comment. Unless noted, the call rests on the fitted dose curve; in most records, active means well fitted curve in the direction sought with a large enough effect; inconclusive means small, poorly fitted or top-dose-only effect, or another doubt; inactive means no such curve, though single readings can be large; an effect the other way counts as inactive or inconclusive.
SMILES,HepG2 viability,TGFb SMAD3 inh,TDP1 block,DT40 TDP1 CPT,IL-1B inflam inh,DT40 TDP1 no CPT
C=CC(C1=CC(=O)C(OC)=C(OC)C1=O)c1ccccc1 (configuration not stated),·,·,20.0%[56.1 µM],0.82µM*,·,0.731µM*
CCCCCCN1C[C@H](n2cc(C3CC3)nn2)[C@@H](O)C[C@@H]1c1ccc(C)cc1,15.8µM*,14.1µM*,·,20.6µM*,-4.7,11.6µM*
COC(=O)c1ccc(/C=C/c2c(-c3ccc(OC)cc3)oc3ccc(N4CCOCC4)cc23)cc1,4.1%,9.1%,·,?,-6.4,23.1µM*
COc1cccc(NC(=O)CN(c2ccccc2OC)S(=O)(=O)c2cccs2)c1,-8.3%,1.4%,-0.2%[56.1 µM],?,3.4,20.6µM*
COc1cc(OC)c(NC(=O)c2cc(CN3CCOCC3)on2)cc1Cl,-3.2%,-22.2%,5.8%,0.8%,·,-19.4%
CC(CCc1ccccc1)NCc1ccc(Cl)cc1Cl (configuration not stated),-39.2%,?,·,?,-70.4*,?
COc1ccc(/C=N/Nc2ccc([N+](=O)[O-])cc2)cc1Cn1cc([N+](=O)[O-])cn1,-32.3%,?,6.1%,?,4.5,?
Cc1cc(-n2c(C)cc(C(=O)CN3C(=O)NC4(CCCCCC4)C3=O)c2C)no1,-4.3%,-10.0%,7.8%,-24.5%,-15.2,?
CCOC(=O)C1C(c2ccc3c(c2)OCO3)NC(=O)NC1(O)C(F)(F)F (configuration not stated),1.4%,0.0%,6.5%,9.2µM*,0.0,13µM*
O=C(CCn1c(=O)c2sccc2n(CC(=O)Nc2ccccc2)c1=O)NCc1ccccc1Cl,-25.4%,1.2%,1.8%,?,·,?
CC(C)(C)OC(=O)N1CCN(C(=O)c2[nH]cnc2C(=O)N[C@@H](Cc2ccccc2)C(=O)OCc2ccccc2)CC1,-36.6%,?,·,?,-64.5*,?
Cc1sc2ncnc(Sc3ccccc3C(=O)Nc3ccccc3Cl)c2c1C,-21.8%,?,7.0%,23.1µM*,-9.3,18.4µM*
CCc1ccccc1NC(=O)CSc1nnc(COc2ccccc2Cl)o1,-11.6%,-4.7%,·,-9.7%,·,-26.8%
COCC(=O)Nc1cc(C(=O)N2CCc3ccccc3C2)c2c(c1)nc(-c1ccncc1)n2C,·,·,·,2.5%[9.04 µM],·,-12.1%
COc1ccc(N2CCN(C(=O)c3ccc(N(C)S(=O)(=O)c4ccc(OC)cc4)cc3)CC2)cc1,-8.2%,?,8.5%,?,?,16.4µM*
COc1ccccc1-c1cc(-c2ccccc2)nc(SC(C(N)=O)c2ccccc2)c1C#N (configuration not stated),-28.3%,-1.9%,1.0%,?,15.0,23.1µM*
O=c1cnc2cnc(Nc3ccccc3)nc2n1C[C@H]1CCCO1,·,·,·,8.2µM*,·,9.2µM*
COc1ccc(S(=O)(=O)N2CCCCCC2)cc1C(=O)NCCc1ccccc1,-45.8%,?,0.0%,?,13.8,?
COc1ccc(-c2nc3ccccc3n2Cc2ccc(Cl)cc2)cc1,-117.0%,15.8µM*,·,20.6µM*,·,20.6µM*
CCN(c1ccccc1)S(=O)(=O)c1ccc(C(=O)NC2CCN(Cc3ccccc3)CC2)cc1,-32.6%,?,0.1%,8.2µM*,?,7.31µM*
O=C1NN=C(c2ccccc2)CC1c1ccc(Cl)cc1Cl (configuration not stated),-11.6%,-15.1%,5.0%,?,?,?
COc1ccc(-n2cnc3cc(NS(=O)(=O)c4ccccc4)ccc32)cc1,-5.3%,-4.0%,4.2%,?,-11.1,20.6µM*
Cc1cc(NC(=O)CCC(=O)N(c2ccccc2)C2(C(=O)NC3CCCCC3)CCCC2)no1,-1.5%,-13.4%,0.0%,-21.9%,-61.2*,-28.6%
Cc1cc(C)nc(NC(=O)c2ccc([N+](=O)[O-])o2)n1,-13.1%,?,?,?,0.0,13µM*
